Compound activity: PubChem, National Center for Advancing Translational Sciences (NCATS)
Only some compounds are listed: those with a hit (about 1.3% of all), similar ones and a draw of the others.
TRPV1 potentiator = potentiators of human vanilloid receptor 1 (TRPV1); Q8NER1; TRPV1-expressing cells, Fluo-8 calcium influx, capsaicin EC20 potentiation; potentiation, % at 8.33 µM; actives 0.02% (n = 320,000); AID 540277; in the data active = potentiation above about 80%; inconclusive = between about 30% and that limit; also: 0% is about no effect
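TRPV1-expressing cells were cultured overnight at 35.5C and loaded with Fluo-8 calcium dye for 40 to 90 min at room temperature. After a 10 s baseline, compound was added and calcium influx was read kinetically for 3 min (ex 480/em 520 nm).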
TRPML1 inh = blocks the human TRPML1 channel | AID 624415 | actives 0.02% (n = 390,000) | activity change, negative = inhibition, % (concentration not given with the values) | Q9GZU1 | TRPML1-inducible cells, Ca2+ dye fluorescence, FDSS; hits give low values; inhibition of EC80 agonist-evoked calcium signal; in the data active = activity change below about -50%; inconclusive = between about -30% and that limit;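 also: stimulus is agonist 54-4 at its EC80 concentration; % is scaled to controls: 0 for no effect and ±100 for the full control effect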
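Calcium fluorescence in TRPML1-DL cells induced overnight with Tet: a 110 s read after compound pin addition, then a 110 s antagonist read after challenge with 54-4 at 4 uM final (EC80).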
KCNH2 WT inh = inhibitors of human wildtype KCNH2 potassium channel | U2OS, BacMam KCNH2, thallium flux FluxOr; hits give low values | actives 0.37% (n = 340,000) | Q12809 | AID 720551 | activity change, % at 1.84 µM;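 active = maximum activity change below -70%; inconclusive = maximum activity change between -70% and -50%; inactive = maximum activity change above -50%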; also: % is scaled to controls: 0 for no effect and ±100 for the full control effect
Target sequence (Q12809 whole entry, looked up): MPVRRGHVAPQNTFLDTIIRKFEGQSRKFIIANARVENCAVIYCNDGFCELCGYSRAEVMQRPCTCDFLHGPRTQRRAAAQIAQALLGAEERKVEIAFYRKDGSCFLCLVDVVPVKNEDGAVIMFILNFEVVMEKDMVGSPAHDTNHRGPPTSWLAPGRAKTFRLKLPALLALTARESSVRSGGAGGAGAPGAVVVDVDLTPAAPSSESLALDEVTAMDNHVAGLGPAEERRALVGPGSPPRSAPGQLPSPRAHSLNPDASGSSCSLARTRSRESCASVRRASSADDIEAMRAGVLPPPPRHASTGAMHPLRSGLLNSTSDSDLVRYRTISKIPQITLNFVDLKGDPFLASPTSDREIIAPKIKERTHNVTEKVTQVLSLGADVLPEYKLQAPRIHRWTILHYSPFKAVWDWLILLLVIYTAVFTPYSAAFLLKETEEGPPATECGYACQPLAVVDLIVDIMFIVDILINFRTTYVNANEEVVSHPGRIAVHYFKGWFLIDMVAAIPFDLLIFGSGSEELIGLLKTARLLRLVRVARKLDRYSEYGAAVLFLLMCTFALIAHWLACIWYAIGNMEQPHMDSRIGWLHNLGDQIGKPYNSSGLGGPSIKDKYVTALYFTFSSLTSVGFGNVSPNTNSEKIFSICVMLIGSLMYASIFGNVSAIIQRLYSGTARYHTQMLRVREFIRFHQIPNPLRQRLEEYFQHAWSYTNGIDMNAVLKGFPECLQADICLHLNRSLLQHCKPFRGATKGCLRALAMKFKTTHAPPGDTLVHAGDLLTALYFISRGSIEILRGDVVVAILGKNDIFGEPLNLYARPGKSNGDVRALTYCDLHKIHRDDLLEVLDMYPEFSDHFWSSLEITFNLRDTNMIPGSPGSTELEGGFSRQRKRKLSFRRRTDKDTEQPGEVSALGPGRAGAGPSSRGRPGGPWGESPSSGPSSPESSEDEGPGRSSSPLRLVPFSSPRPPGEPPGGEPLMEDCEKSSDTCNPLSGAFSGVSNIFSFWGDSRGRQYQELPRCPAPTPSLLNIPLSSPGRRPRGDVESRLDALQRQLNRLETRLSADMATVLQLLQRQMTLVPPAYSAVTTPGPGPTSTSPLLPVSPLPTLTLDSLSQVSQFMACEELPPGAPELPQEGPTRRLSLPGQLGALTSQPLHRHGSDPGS
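U2OS cells transduced with wild-type KCNH2 virus are loaded with FluxOr dye for 45 min, and thallium flux is measured in kinetic reads before and after stimulation buffer. Rate constants are normalized to DMSO controls.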
KCNH2 3.1 block = KCNH2 3.1 (human) potassium channel inhibition; activity change, % (tested at about 1.8 µM); actives 0.95% (n = 340,000); U2OS KCNH2 3.1, thallium flux FluxOr; hits give low values;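 active = maximum activity change below -70%; inconclusive = maximum activity change from -70% to -50%; inactive = maximum activity change above -50%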;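 also: thallium influx rate constant from kinetic fluorescence after stimulation buffer; % is scaled to controls: 0 for no effect and ±100 for the full control effect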
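Normalized rate constant (relative to positive and negative DMSO controls) derived from a 2 min kinetic fluorescence read after stimulation; U2OS cells expressing the 3.1 isoform via virus at 1.77 x 10^8 /mL.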
TRPV1 ag = agonists of human vanilloid receptor 1 (TRPV1). Q8NER1. TRPV1-expressing cells, Fluo-8 calcium influx, agonist mode. activation, % at 8.33 µM. actives 0.19% (n = 320,000); in the data active = activation above about 80%; inconclusive = between about 30% and that limit; also: 0% is about no effect
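Fluo-8 calcium influx in TRPV1-expressing cells, kinetic read (ex 480/em 520 nm). Compound added and read 3 min for agonist activity, followed by capsaicin at EC20 final and 2 min further read for enhancement.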
TRPML1 agonist = agonists of human TRPML1 channel; actives 0.12% (n = 410,000); TRPML1-expressing cells, Ca2+ dye fluorescence, FDSS; Q9GZU1; activation, % (concentration not given with the values); in the data active = activation above about 50%; inconclusive = mostly about 30% to 49%; also: 0% is about no effect
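Tetracycline-induced TRPML1-DL cells are seeded and incubated overnight before loading with a no-wash Ca2+ dye and quencher. Agonist activity is taken from the 110 s fluorescence read following compound pin-transfer on an FDSS, before EC80 54-4 challenge.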
Starred values were filed as active, the others as inactive; ? = inconclusive; nt = not tested or not shown.

SMILES	TRPV1 potentiator	TRPML1 inh	KCNH2 WT inh	KCNH2 3.1 block	TRPV1 ag	TRPML1 agonist
CC(=O)c1cc(C)ccc1OC(=O)CN1C(=O)c2ccccc2C1=O	8	-3	-10	0	-9	0
CC(C)(C)C(=O)Nc1ccc2c(c1)C(=O)C(=O)c1ccccc1-2	nt	nt	nt	nt	nt	2
COc1cccc(C(=O)Nc2ccc(NC(=O)c3ccco3)c(Cl)c2)c1	3	-5	-4	5	-6	0
COc1ccc(CCNC(=O)CSc2nnc(C(C)N(C)C)n2Cc2ccccc2)cc1OC (configuration not stated)	-3	5	-30	-71*	1	1
CCC(=O)N1CCc2cc(Br)cc(S(=O)(=O)CCC(=O)N3CCN(c4ccccc4F)CC3)c21	nt	-11	nt	nt	nt	-1
CCCCC(NC(=O)Cc1c(C)c2cc3c4c(oc3cc2oc1=O)CCCC4)C(=O)O (configuration not stated)	-9	-1	-151*	-3	16	-1
CCNc1nc(CC)nc2c1oc1ccccc12	-20	-10	8	-6	88*	3
Cn1c(=S)c2[nH]c(SCCC(C)(C)C)nc2n(C)c1=O	nt	-24	-115*	-49	nt	1
O=C(Nc1ccc(C(=O)c2ccccc2)cc1)c1ccccc1	5	9	8	-8	?	0
COc1cccc(C(=O)Nc2ccc3ccccc3c2)c1	-2	4	-1	-3	22	-1
O=C(/C=C/c1ccc(F)cc1)Nc1ccc2[nH]c(=O)[nH]c2c1	0	8	6	34	83*	0
COc1ccc(/C=C(\NC(=O)c2ccc([N+](=O)[O-])cc2)C(=O)NCCCn2ccnc2)cc1	-5	11	-111*	-35	0	-1
COC(=O)c1ccc(CN2CCC(n3nccc3NC(=O)C3CCCC3)CC2)cc1	6	11	40	-7	-3	1
CCOC(=O)[C@H]1[C@H]2COc3ccc(C)cc3[C@@H]2N2C(=O)c3cc(Br)ccc3NC(=O)[C@@]12C	nt	-2	nt	nt	nt	0
COCCn1c(-c2ccc(F)cc2)nc2oc3cc(OC)ccc3c(=O)c2c1=O	-5	-1	-2	-91*	9	2
CC(=O)Nc1nonc1-c1nnc(SCc2ccc(F)cc2)n1C	nt	-16	nt	nt	nt	1
CCOC(=O)c1c(NC(=O)CSc2nnnn2-c2ccccc2OCC)sc2c1CC(C)(C)NC2(C)C	4	-14	-19	-81*	6	0
C=CCc1ccc(OCC(O)CN2CCC(Cc3ccccc3)CC2)c(OC)c1 (configuration not stated)	-16	1	-31	-86*	1	0
Cc1ccc(-c2nc(=Nc3c(C)cc(C)cc3C)sn2-c2ccccc2)cc1	nt	nt	nt	nt	nt	8
COc1ccc(CNC(=O)c2ccc(CNS(=O)(=O)c3ccc(F)cc3)cc2)cc1	nt	41	nt	nt	nt	3
CCCN1CNc2c(c(=O)[nH]c(=S)n2CCC(C)C)C1	nt	nt	nt	nt	nt	0
COc1ccc(N(CC(O)Cn2c(C)nc3ccccc32)S(=O)(=O)c2ccc(C)cc2)cc1 (configuration not stated)	4	37	?	-102*	-7	0
O=C(NCCCn1ccnc1)/C(=C\c1cccs1)NC(=O)c1ccccc1	10	-10	6	-45	1	-1
FC(F)(F)c1cccc(NC(=S)NC2CCCC2)c1	-10	12	-1	-106*	?	2
Cc1ccc(NC(=O)c2ccc(S(=O)(=O)NCc3ccco3)cc2)cc1	1	-6	7	0	82*	0
SMILES	TRPV1 potentiator	TRPML1 inh	KCNH2 WT inh	KCNH2 3.1 block	TRPV1 ag	TRPML1 agonist
CCCCc1ccc(NC(=O)C(=O)NCCN2CCN(Cc3ccc([N+](=O)[O-])cc3)CC2)cc1	1	?	-245*	-169*	0	-1
CCN(CC)CCC(=O)N1C/C(=C/c2ccccc2)C(=O)/C(=C\c2ccccc2)C1	nt	-6	32	-32	nt	0
O=C(O)c1cc(-c2c[nH]c3ccccc23)nc2ccc3ccccc3c12	15	-11	-15	-98*	0	2
COc1ccccc1NC(C)C(=O)c1c[nH]c2ccccc12 (configuration not stated)	nt	nt	nt	nt	nt	-1
COc1ccccc1C(=O)Nc1ccnn1C1CCN(CCCc2ccccc2)CC1	5	11	-105*	-103*	2	0
COc1ccc(-c2cc(C3CCN(Cc4ccc([N+](=O)[O-])cc4)CC3)[nH]n2)cc1	0	16	-87*	-112*	5	1
Nc1ccccc1-c1nnc2n1CCCCC2	-14	-8	-86*	13	2	0
O=C(Nc1ccccc1N1CCN(C(=O)c2ccc(Cl)cc2)CC1)c1ccc([N+](=O)[O-])o1	8	68	-94*	-93*	5	1
N/C(Cc1ccc([N+](=O)[O-])cc1)=N\OC(=O)c1ccccc1Br	0	9	11	7	0	1
CCc1ccc(NC(=O)NCC2CCN(Cc3cccc(Cl)c3)CC2)cc1	6	42	16	-91*	?	1
Cc1ccnc2ccc3ccccc3c12	nt	nt	nt	nt	nt	0
Clc1cccc(-c2cc3nc4c(c(NCc5ccco5)n3n2)CCCC4)c1	-3	19	-21	-101*	?	2
Cc1ccc(C2c3cccn3CCN2S(=O)(=O)c2ccc([N+](=O)[O-])cc2)cc1 (configuration not stated)	nt	-8	nt	nt	nt	3
CC(=O)NC(Cc1ccc(O)cc1)C(=O)NCC(N)C(=O)c1ccccc1 (configuration not stated)	nt	nt	nt	nt	nt	0
Cc1ccc(C)c(NC(=O)CCn2nc(C)c3c(C)n(-c4ccccc4)nc3c2=O)c1	nt	-54*	nt	nt	nt	-1
CCOC(=O)c1ccc(OCC2c3cc(OC)c(OC)cc3CCN2C(=O)Cc2ccc(OC)c(OC)c2)cc1 (configuration not stated)	nt	18	nt	nt	nt	2
CSC1=NC2(CC(c3ccccc3)Oc3cc(O)ccc32)CC(C)(C)N1 (configuration not stated)	-6	-4	?	-94*	-1	0
COc1ccc(SCC(c2ccccc2)N2CCN(CC(C)C)CCC2=O)cc1 (configuration not stated)	nt	12	nt	nt	nt	2
COc1ccc(C)cc1NC(=O)N1CCC(CN2CCOCC2)CC1	nt	-12	nt	nt	nt	2
